# Experimental data: PubChem BioAssay (NCI)
# This is part of a sample that, as a whole, favours compounds with a hit. Of some 83,000 tested, about 20% had one in any assay.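 Percent growth is the endpoint: 0 to 100 indicates growth inhibition (40 means 60% inhibition), 0 means no net growth, and negative values indicate cell death.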 A number with no mark means an inactive call. The source made the active and inactive calls. How the source made its calls: active means growth percent below 10; inactive means the rest.
# Experiments:
# Assay in all cases: NCI-60 one-dose screen, 48 h (100 = growth as untreated, 0 = no growth, -100 = all killed)
# Conditions in all cases: 10 µM
# EKVX NSCLC = test system: EKVX NSCLC
# SN12C renal = test system: SN12C renal
# UO-31 renal = test system: UO-31 renal
# TK-10 renal = test system: TK-10 renal
# ACHN renal = test system: ACHN renal
# CAKI-1 renal = test system: CAKI-1 renal
# A498 renal = test system: A498 renal
# CCRF-CEM leukemia = test system: CCRF-CEM leukemia
# MOLT-4 leukemia = test system: MOLT-4 leukemia
Structure (SMILES),growth (EKVX NSCLC),growth (SN12C renal),growth (UO-31 renal),growth (TK-10 renal),growth (ACHN renal),growth (CAKI-1 renal),growth (A498 renal),growth (CCRF-CEM leukemia),growth (MOLT-4 leukemia)
C[C@@H](O)[C@H]1C(=O)N2C(C(=O)O)=C(SC3CN[C@H](C(=O)N(C)C)C3)[C@H](C)[C@H]12 (some centres not stated),104%,99.5%,78.7%,106%,96.9%,95.2%,88.8%,-40.1% (active),116%
O=C1/C(=C/c2cccc(F)c2)Cc2ccccc21,,98.6%,92.8%,94.2%,102%,82.9%,,,112%
CC(C)(C)c1ccc(S(=O)(=O)N[C@H]2CC[C@H]3[C@@H]4CCc5cc(O)ccc5[C@H]4CC[C@]23C)cc1,,28.4%,25.1%,67.5%,35.2%,38.9%,33.6%,,16.8%
Nc1nc(Cl)nc2c1ncn2C1O[C@H](CO)[C@@H](O)[C@@H]1F (some centres not stated),38.1%,14.5%,0.968% (active),64.5%,3.32% (active),-25.9% (active),15.6%,2.64% (active),-4.67% (active)
Nc1nc(-c2ccc(Cl)cc2)cc(-c2cc3ccccc3oc2=O)n1,86.2%,98.5%,69%,95.7%,92.5%,84.1%,99.5%,103%,93.8%
CC(C)(C)c1ccc(S(=O)(=O)N[C@H]2CC[C@H]3[C@@H]4CCc5cc(O)c([N+](=O)[O-])cc5[C@H]4CC[C@]23C)cc1,,71.8%,35.2%,90.6%,30%,46.3%,75.8%,,78.5%
CCc1c2c(nc3ccc(OC(=O)N4CCC(N5CCCCC5)CC4)cc13)-c1cc3c(c(=O)n1C2)COC(=O)[C@]3(O)CC,67.2%,16.2%,11.6%,81.6%,1.66% (active),-17.4% (active),9.23% (active),5.44% (active),-20.6% (active)
CC(C)(C)c1ccc(S(=O)(=O)N[C@H]2CC[C@H]3[C@@H]4CCc5cc(OS(=O)(=O)O)ccc5[C@H]4CC[C@]23C)cc1,,27.4%,17%,,33.4%,41.5%,28.1%,,15.2%
COc1cc(-c2ccc[nH]2)[nH]c1/C=C1\N=C(C)C(C(=O)NC(C)C)=C1C,35.4%,38.3%,-35% (active),17.7%,12.6%,20%,67.7%,,-14.2% (active)
CN(C)CCCN1c2ccccc2CCc2ccc(Cl)cc21,70.5%,61.5%,47.3%,71.3%,69.2%,51.6%,39.9%,60.5%,30.8%
Nc1nc(Cn2c(-c3nonc3N)nc3ccccc32)nc(N2CCCCC2)n1,,98.2%,,109%,95.3%,85.8%,88.6%,85.7%,83.2%
CSc1ccc(-c2cc(-c3ccc(NC(=O)CCCN4CCCC4)cc3)nc(-c3ccc(NC(=O)CCCN4CCCC4)cc3)c2)cc1,,77.8%,84.9%,73.8%,86.1%,83.6%,74.2%,,4.93% (active)
N=C1S/C(=C/c2ccc(-c3ccc4c(c3)C(=O)NC4=O)o2)C(=O)N1c1ccc(Br)cc1,,56.3%,-13.3% (active),42.6%,52%,33.7%,39.5%,,52.2%
O[C@@H]1CO[C@H]2[C@@H]1OC[C@@H]2O,87.6%,103%,106%,117%,98.9%,79.2%,,101%,116%
Cc1cc(CC(C)CC(C)(C)C)n(O)c(=O)c1 (configuration not stated) (tested in a mixture with another compound),24.2%,13.2%,0% (active),75%,9.73% (active),34.3%,62.4%,11.4%,-6.44% (active)
